Reference: paper PMC7826789 (International Journal of Molecular Sciences, 2021)

Columns and labels:
Conditions in all cases: Compound Concentration (nM):1000
GRK1 = test system: GRK1
GRK2 = test system: T1, GRK2
T1 construct: gene ADRBK1

GRK3 = test system: T2, GRK3
T2 construct: gene ADRBK2

GRK4 = test system: GRK4
GRK7 = test system: GRK7
GSK3A = test system: GSK3A
GSK3B = test system: GSK3B
HASPIN = test system: T3, HASPIN
T3 construct: gene GSG2

HCK = test system: HCK
HIPK1 = test system: HIPK1
HIPK2 = test system: HIPK2
HIPK3 = test system: HIPK3
HIPK4 = test system: HIPK4
HPK1 = test system: T4, HPK1
T4 construct: gene MAP4K1

HUNK = test system: HUNK
ICK = test system: ICK
IGF1R = test system: IGF1R
IKK-alpha = test system: T5, IKK-alpha
T5 construct: gene CHUK

IKK-beta = test system: T6, IKK-beta
T6 construct: gene IKBKB

IKK-epsilon = test system: T7, IKK-epsilon
T7 construct: gene IKBKE
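Further: KINOMEscan scanMAX binding as percent activity remaining versus control; lower means stronger binding.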

| SMILES | Percent Control (GRK1) [%] | Percent Control (GRK2) [%] | Percent Control (GRK3) [%] | Percent Control (GRK4) [%] | Percent Control (GRK7) [%] | Percent Control (GSK3A) [%] | Percent Control (GSK3B) [%] | Percent Control (HASPIN) [%] | Percent Control (HCK) [%] | Percent Control (HIPK1) [%] | Percent Control (HIPK2) [%] | Percent Control (HIPK3) [%] | Percent Control (HIPK4) [%] | Percent Control (HPK1) [%] | Percent Control (HUNK) [%] | Percent Control (ICK) [%] | Percent Control (IGF1R) [%] | Percent Control (IKK-alpha) [%] | Percent Control (IKK-beta) [%] | Percent Control (IKK-epsilon) [%] |
| --- | --- | --- | --- | --- | --- | --- | --- | --- | --- | --- | --- | --- | --- | --- | --- | --- | --- | --- | --- | --- |
| C[C@@H](Oc1cc(-n2cnc3ccc(OC4CCN(C)CC4)cc32)sc1C(N)=O)c1ccccc1Cl [GSK579289A] | 75 | 86 | 78 | 37 | 85 | 98 | 100 | 55 | 91 | 61 | 81 | 76 | 15 | 58 | 73 | 96 | 69 | 99 | 100 | 76 |
| CCn1c(-c2nonc2N)nc2c(C#CC(C)(C)O)nc(OCCNC)cc21.Cl [GSK949675] | 77 | 100 | 100 | 100 | 69 | 18 | 55 | 100 | 100 | 42 | 75 | 47 | 100 | 100 | 89 | 100 | 100 | 91 | 98 | 73 |
| NS(=O)(=O)c1ccc(N/N=C2\C(=O)Nc3ccc(C(=O)NCc4ccncc4)cc32)cc1 [GW300657X] | 69 | 86 | 76 | 100 | 83 | 27 | 35 | 54 | 100 | 19 | 9.9 | 12 | 81 | 70 | 86 | 15 | 95 | 86 | 83 | 42 |
| CN(C)c1cc2c(Nc3ccc4c(cnn4Cc4ccccc4)c3)ncnc2cn1 [GW282974X] | 78 | 100 | 86 | 100 | 97 | 98 | 100 | 82 | 57 | 78 | 90 | 100 | 79 | 100 | 100 | 90 | 100 | 92 | 100 | 76 |
| CCc1ccc(Oc2nccc(-c3c(-c4ccc(F)cc4)ncn3C3CCNCC3)n2)cc1 [SB-242719] | 92 | 94 | 90 | 100 | 100 | 97 | 100 | 86 | 99 | 80 | 92 | 100 | 100 | 54 | 86 | 100 | 97 | 99 | 100 | 56 |
| COc1cc(/C=N/Nc2ncnc3[nH]ncc23)ccc1O [GW578748X] | 83 | 100 | 78 | 100 | 100 | 34 | 78 | 0.2 | 64 | 24 | 19 | 16 | 85 | 80 | 100 | 75 | 100 | 14 | 33 | 81 |
| COc1ccc(COc2ccc(Cc3cnc(N)nc3N)cc2OC)cc1 [GW632580X] | 93 | 97 | 93 | 100 | 100 | 95 | 95 | 88 | 90 | 100 | 94 | 100 | 100 | 100 | 72 | 99 | 91 | 94 | 100 | 86 |
| Nc1ncnc2occ(-c3ccc(NC(=O)Nc4cc(C(F)(F)F)ccc4F)cc3)c12 [GW770249X] | 100 | 100 | 98 | 100 | 100 | 23 | 100 | 100 | 74 | 51 | 73 | 29 | 0 | 16 | 97 | 100 | 100 | 18 | 75 | 69 |
| C/C(Nc1ccc(S(N)(=O)=O)cc1)=C1/C(=O)Nc2ccccc21 [GW335962X] | 85 | 98 | 100 | 100 | 97 | 90 | 97 | 33 | 79 | 79 | 93 | 97 | 84 | 100 | 100 | 92 | 95 | 92 | 100 | 63 |
| CC1=C(C(=O)Nc2ccc3[nH]ncc3c2)C(c2ccc3ccccc3c2)CC(=O)N1 (stereo not shown) [GSK270822A] | 78 | 38 | 17 | 100 | 100 | 100 | 100 | 96 | 68 | 87 | 76 | 79 | 100 | 87 | 91 | 84 | 85 | 69 | 72 | 87 |
| Cc1cc(O)cc(C)c1/C=C/c1cncc(C(N)=O)c1 [GW435821X] | 95 | 100 | 100 | 100 | 100 | 96 | 100 | 55 | 38 | 100 | 98 | 100 | 100 | 100 | 100 | 100 | 100 | 100 | 100 | 90 |
| COc1ccc2c(-c3ccnc(Nc4cccc(OC(F)(F)F)c4)n3)cnn2n1 [GW810372X] | 97 | 100 | 98 | 100 | 100 | 34 | 97 | 72 | 100 | 0.7 | 0 | 2.3 | 29 | 83 | 88 | 24 | 100 | 83 | 100 | 62 |
| CC1=C(C(=O)Nc2ccc3[nH]ncc3c2)C(c2ccc(Cl)c(Cl)c2)CC(=O)N1 (stereo not shown) [GSK299115A] | 89 | 16 | 20 | 100 | 99 | 100 | 100 | 84 | 81 | 72 | 92 | 83 | 100 | 100 | 80 | 83 | 93 | 81 | 76 | 100 |
| CCS(=O)(=O)c1ccc(OC)c(Nc2ncc(-c3cccc(F)c3)o2)c1 [GW621970X] | 100 | 100 | 100 | 100 | 100 | 94 | 91 | 79 | 32 | 82 | 87 | 79 | 74 | 100 | 100 | 100 | 100 | 100 | 100 | 98 |
| COc1cc(C)c(N(C)C(=O)CN(C)C)cc1Nc1nc(Nc2cccc(F)c2C(N)=O)c2cc[nH]c2n1 [GSK2219385] | 69 | 100 | 80 | 100 | 70 | 100 | 100 | 41 | 100 | 71 | 100 | 100 | 100 | 100 | 100 | 89 | 7.7 | 100 | 100 | 61 |
| CC(C)COC(=O)c1ccc2c(c1)/C(=C/Nc1ccc(S(N)(=O)=O)cc1)C(=O)N2 [GW416981X] | 86 | 100 | 100 | 43 | 100 | 45 | 71 | 18 | 100 | 88 | 75 | 63 | 100 | 48 | 100 | 44 | 100 | 69 | 100 | 16 |
| Cl.O=S1CCN(Cc2ccc(-c3ccc4ncnc(Nc5ccc(OCc6ccccc6)c(F)c5)c4c3)o2)CC1 [GW576924A] | 98 | 100 | 100 | 100 | 100 | 100 | 100 | 96 | 100 | 100 | 100 | 97 | 100 | 95 | 100 | 100 | 100 | 100 | 94 | 100 |
| Cl.c1ccc(Cc2nc3ccc(Nc4ncnc5ccccc45)cc3[nH]2)cc1 [GR269666A] | 100 | 100 | 100 | 91 | 100 | 100 | 99 | 88 | 100 | 100 | 100 | 100 | 100 | 98 | 100 | 100 | 100 | 100 | 100 | 100 |
| CCS(=O)(=O)c1ccc(OC)c(Nc2ncc(-c3cccc(OC)c3)o2)c1 [GW580509X] | 100 | 100 | 100 | 100 | 100 | 91 | 85 | 83 | 49 | 42 | 56 | 45 | 18 | 88 | 100 | 100 | 100 | 100 | 100 | 100 |
| COc1cc2ncnc(Nc3ccc4c(cnn4Cc4ccccc4)c3)c2cc1OC.Cl [GW282449A] | 100 | 100 | 100 | 100 | 100 | 100 | 100 | 99 | 21 | 100 | 100 | 100 | 100 | 100 | 92 | 100 | 100 | 100 | 100 | 100 |
